For five molecules, residual activity results are on record in ChEMBL document CHEMBL2218924, “A broad activity screen in support of a chemogenomic map for kinase signalling research and drug discovery” (Biochem J, 2013).

Test [1] addresses T1, Ephrin type-A receptor 1 (Homo sapiens) (UniProt P21709).
T1 sequence (whole entry): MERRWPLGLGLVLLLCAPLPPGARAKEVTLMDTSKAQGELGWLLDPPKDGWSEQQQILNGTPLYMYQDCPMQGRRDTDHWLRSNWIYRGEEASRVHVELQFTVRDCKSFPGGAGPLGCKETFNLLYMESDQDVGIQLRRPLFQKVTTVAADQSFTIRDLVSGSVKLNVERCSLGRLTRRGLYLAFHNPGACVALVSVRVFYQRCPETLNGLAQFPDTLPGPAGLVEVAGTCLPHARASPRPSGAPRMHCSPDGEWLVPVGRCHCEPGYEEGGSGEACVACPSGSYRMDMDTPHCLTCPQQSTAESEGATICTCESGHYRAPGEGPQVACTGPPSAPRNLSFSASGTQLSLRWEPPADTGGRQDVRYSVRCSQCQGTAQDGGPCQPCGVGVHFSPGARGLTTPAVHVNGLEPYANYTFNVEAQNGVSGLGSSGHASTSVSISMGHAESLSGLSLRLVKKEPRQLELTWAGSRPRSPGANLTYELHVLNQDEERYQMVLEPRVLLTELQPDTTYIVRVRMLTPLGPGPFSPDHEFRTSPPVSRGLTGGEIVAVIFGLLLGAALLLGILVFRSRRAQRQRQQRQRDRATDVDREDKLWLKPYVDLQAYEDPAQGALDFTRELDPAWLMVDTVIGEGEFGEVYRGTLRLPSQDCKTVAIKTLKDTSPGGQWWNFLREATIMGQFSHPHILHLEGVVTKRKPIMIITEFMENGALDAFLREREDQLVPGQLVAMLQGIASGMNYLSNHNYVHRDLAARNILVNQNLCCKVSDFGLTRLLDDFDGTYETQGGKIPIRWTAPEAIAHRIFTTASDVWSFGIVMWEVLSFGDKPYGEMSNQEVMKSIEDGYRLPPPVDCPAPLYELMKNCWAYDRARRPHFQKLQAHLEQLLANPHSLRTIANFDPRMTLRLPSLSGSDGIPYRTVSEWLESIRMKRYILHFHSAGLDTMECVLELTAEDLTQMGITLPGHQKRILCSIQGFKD
Particulars: at 1 µM.

For test [2], the target named is T2, Myotonin-protein kinase (Homo sapiens) (UniProt Q09013).
T2 sequence (whole entry): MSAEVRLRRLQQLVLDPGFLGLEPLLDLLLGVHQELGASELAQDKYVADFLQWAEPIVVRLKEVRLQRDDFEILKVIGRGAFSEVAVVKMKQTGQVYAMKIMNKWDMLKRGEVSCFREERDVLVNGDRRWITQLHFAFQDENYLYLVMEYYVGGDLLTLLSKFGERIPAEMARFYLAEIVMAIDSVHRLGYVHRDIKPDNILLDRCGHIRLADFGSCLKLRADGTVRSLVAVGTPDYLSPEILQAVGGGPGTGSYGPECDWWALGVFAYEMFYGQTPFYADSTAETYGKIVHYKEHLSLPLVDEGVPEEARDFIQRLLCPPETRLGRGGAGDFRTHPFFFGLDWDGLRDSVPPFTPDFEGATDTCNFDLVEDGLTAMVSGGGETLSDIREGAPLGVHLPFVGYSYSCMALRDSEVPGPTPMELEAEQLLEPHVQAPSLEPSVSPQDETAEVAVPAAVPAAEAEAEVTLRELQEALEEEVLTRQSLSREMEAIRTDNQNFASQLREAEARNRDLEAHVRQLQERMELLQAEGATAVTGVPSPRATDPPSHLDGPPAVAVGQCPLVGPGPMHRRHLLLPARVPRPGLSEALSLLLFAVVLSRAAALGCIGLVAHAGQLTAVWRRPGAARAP
To be noted: at 1 µM.

Test [3] deals with T2, Myotonin-protein kinase (Homo sapiens). Particulars: at 10 µM.
Test [4] addresses T3, Serine/threonine-protein kinase 17A (Homo sapiens) (UniProt Q9UEE5).
T3 sequence (whole entry): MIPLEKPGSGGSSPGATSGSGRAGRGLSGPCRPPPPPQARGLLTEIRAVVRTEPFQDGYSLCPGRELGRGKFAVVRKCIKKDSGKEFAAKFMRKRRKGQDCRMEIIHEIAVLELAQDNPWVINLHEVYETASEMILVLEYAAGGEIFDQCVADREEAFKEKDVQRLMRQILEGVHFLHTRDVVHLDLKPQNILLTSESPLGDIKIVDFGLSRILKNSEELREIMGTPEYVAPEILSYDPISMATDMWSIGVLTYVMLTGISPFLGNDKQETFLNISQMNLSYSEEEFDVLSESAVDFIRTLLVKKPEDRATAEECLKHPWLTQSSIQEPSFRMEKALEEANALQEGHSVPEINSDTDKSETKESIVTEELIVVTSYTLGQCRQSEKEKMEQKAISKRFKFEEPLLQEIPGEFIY
To be noted: at 1 µM.

In test [5] the target is Death-associated protein kinase 1 (Homo sapiens) (UniProt P53355). To be noted: at 10 µM.
Sequence of Death-associated protein kinase 1 (Homo sapiens) (P53355 whole entry, looked up, the tested form may be a part): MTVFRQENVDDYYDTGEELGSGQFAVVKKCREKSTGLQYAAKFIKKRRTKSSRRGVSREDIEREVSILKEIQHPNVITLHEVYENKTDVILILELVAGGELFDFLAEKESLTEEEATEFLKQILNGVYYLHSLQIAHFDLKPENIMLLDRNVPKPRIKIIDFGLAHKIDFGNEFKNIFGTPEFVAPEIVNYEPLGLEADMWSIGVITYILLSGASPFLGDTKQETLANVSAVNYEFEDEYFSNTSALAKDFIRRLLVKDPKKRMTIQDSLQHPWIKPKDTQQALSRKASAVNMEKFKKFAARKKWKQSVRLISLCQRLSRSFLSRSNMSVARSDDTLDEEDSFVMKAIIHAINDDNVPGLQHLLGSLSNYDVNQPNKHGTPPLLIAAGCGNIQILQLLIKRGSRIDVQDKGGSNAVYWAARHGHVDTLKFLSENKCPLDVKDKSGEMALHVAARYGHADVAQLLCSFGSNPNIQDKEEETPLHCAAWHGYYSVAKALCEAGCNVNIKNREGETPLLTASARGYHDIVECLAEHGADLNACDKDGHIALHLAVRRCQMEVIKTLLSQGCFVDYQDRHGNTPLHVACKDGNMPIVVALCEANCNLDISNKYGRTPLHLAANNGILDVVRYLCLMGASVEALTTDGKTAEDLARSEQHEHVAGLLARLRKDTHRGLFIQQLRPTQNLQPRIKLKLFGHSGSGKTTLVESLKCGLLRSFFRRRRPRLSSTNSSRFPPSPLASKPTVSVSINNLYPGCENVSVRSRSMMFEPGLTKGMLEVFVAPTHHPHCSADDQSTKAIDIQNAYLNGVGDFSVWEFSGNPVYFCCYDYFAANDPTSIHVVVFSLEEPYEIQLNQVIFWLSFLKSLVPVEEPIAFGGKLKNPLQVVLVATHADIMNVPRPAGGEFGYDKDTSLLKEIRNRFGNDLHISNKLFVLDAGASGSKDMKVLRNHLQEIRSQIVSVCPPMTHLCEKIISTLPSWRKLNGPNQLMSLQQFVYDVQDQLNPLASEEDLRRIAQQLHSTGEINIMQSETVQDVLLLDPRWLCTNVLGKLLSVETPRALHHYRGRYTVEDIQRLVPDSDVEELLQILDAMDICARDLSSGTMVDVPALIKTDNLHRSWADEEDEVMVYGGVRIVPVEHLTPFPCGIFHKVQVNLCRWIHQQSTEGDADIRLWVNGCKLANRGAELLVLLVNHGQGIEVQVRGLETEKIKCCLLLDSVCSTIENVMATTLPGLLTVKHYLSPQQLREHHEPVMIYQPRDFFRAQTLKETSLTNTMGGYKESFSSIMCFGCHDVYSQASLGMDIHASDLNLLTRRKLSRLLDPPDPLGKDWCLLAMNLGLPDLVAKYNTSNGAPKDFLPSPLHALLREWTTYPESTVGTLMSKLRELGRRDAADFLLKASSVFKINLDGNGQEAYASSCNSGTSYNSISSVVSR
Test [6] has as its target T4, Discoidin domain-containing receptor 2 (Homo sapiens) (UniProt Q16832).
T4 sequence (whole entry): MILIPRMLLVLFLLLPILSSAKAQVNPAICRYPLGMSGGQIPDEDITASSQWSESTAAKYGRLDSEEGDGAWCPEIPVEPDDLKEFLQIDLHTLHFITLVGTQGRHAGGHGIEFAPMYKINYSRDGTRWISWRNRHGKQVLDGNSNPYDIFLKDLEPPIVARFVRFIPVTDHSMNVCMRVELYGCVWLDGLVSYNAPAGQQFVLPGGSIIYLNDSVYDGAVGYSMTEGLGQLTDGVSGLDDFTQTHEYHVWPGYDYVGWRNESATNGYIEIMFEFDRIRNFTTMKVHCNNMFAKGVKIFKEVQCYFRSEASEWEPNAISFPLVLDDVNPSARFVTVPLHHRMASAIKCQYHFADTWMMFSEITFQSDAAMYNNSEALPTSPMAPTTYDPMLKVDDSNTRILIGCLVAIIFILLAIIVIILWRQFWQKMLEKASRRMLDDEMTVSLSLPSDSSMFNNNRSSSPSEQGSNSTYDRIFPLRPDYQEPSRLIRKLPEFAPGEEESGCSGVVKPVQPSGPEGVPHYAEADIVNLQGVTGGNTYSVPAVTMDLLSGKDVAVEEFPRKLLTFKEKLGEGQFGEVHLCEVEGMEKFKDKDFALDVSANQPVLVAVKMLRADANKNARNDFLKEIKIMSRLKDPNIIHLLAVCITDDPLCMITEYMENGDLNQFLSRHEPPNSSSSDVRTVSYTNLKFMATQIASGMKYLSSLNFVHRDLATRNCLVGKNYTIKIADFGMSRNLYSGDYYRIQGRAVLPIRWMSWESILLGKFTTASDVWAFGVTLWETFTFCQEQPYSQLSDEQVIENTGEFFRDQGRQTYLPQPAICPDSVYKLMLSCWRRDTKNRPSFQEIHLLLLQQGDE
To be noted: at 1 µM.

Test [7] concerns the target T3, Serine/threonine-protein kinase 17A (Homo sapiens). Particulars: at 10 µM.
In test [8] the target is T5, Dual specificity tyrosine-phosphorylation-regulated kinase 2 (Homo sapiens) (UniProt Q92630).
T5 sequence (whole entry): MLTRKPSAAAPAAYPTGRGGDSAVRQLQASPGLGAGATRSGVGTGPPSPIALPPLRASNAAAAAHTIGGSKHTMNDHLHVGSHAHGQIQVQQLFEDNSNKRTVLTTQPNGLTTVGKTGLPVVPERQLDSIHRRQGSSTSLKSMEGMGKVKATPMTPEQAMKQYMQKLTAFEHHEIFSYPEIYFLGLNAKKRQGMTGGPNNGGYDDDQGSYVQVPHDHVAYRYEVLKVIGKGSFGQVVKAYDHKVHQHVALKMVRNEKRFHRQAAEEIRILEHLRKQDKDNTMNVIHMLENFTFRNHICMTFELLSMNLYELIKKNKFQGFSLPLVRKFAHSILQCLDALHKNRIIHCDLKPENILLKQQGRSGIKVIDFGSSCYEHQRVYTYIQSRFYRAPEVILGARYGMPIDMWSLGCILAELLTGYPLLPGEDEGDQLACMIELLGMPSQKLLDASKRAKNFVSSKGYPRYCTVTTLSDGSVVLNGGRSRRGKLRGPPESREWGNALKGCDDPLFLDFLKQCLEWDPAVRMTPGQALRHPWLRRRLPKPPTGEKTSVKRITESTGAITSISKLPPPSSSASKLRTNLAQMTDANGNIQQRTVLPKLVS
To be noted: at 1 µM.

In test [9] the target is T5, Dual specificity tyrosine-phosphorylation-regulated kinase 2 (Homo sapiens). Particulars: at 10 µM.
Test [10] has as its target T1, Ephrin type-A receptor 1 (Homo sapiens). Particulars: at 10 µM.
Test [11] addresses Ephrin type-A receptor 2 (Homo sapiens) (UniProt P29317). Particulars: at 1 µM.
Test [12] concerns the target T6, Ephrin type-A receptor 3 (Homo sapiens) (UniProt P29320).
T6 sequence (whole entry): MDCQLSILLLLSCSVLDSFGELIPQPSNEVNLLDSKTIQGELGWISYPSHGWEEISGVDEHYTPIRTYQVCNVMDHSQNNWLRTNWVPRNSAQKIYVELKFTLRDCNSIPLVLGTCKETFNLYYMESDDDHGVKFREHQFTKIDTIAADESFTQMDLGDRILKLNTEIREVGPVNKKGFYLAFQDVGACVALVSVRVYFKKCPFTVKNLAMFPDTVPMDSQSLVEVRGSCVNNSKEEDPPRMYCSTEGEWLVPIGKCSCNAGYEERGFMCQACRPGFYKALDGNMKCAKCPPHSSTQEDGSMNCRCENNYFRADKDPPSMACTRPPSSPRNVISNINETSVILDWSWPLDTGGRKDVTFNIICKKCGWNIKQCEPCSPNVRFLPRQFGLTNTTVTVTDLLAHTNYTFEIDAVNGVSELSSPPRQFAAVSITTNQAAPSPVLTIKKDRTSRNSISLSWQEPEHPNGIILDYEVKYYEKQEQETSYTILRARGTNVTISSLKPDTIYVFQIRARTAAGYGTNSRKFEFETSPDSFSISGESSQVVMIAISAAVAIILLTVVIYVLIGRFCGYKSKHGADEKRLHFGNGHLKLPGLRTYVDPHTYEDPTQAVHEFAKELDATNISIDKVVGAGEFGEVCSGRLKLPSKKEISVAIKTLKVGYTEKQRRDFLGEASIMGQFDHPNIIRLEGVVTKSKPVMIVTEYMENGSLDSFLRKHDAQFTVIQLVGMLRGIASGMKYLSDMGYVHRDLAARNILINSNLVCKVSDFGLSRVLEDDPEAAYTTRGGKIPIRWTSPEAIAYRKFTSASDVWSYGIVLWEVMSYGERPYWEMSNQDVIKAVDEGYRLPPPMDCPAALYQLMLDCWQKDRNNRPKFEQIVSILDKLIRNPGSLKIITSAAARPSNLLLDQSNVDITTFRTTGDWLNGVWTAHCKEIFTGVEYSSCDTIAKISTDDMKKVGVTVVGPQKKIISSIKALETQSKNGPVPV
Particulars: at 1 µM.

Test [13] deals with T7, Serine/threonine-protein kinase DCLK2 (Homo sapiens) (UniProt Q8N568).
T7 sequence (whole entry): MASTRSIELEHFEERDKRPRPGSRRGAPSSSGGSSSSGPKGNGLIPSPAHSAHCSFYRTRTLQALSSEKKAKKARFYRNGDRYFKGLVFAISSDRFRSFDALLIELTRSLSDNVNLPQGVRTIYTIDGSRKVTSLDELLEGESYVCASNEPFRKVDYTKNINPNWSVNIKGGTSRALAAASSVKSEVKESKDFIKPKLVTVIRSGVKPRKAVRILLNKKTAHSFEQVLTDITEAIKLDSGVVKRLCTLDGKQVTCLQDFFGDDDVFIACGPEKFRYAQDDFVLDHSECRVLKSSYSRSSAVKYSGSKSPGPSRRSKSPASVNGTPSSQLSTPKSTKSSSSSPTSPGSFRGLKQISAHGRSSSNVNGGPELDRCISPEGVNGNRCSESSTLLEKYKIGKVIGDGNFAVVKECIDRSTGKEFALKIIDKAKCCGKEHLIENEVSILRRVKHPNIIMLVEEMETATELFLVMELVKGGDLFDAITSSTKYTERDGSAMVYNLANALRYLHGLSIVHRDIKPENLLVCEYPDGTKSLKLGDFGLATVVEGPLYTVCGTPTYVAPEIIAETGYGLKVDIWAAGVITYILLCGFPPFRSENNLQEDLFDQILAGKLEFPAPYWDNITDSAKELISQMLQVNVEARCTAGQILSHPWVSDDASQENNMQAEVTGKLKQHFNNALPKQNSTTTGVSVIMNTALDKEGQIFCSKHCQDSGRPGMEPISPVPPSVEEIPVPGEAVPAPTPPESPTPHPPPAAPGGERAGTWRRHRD
Particulars: at 1 µM.

Test [14] addresses T7, Serine/threonine-protein kinase DCLK2 (Homo sapiens). Particulars: at 10 µM.
The target in test [15] is T4, Discoidin domain-containing receptor 2 (Homo sapiens). To be noted: at 10 µM.
Test [16] concerns the target Ephrin type-A receptor 2 (Homo sapiens) (UniProt P29317). To be noted: at 10 µM.

Sequence of Ephrin type-A receptor 2 (Homo sapiens) (P29317 whole entry): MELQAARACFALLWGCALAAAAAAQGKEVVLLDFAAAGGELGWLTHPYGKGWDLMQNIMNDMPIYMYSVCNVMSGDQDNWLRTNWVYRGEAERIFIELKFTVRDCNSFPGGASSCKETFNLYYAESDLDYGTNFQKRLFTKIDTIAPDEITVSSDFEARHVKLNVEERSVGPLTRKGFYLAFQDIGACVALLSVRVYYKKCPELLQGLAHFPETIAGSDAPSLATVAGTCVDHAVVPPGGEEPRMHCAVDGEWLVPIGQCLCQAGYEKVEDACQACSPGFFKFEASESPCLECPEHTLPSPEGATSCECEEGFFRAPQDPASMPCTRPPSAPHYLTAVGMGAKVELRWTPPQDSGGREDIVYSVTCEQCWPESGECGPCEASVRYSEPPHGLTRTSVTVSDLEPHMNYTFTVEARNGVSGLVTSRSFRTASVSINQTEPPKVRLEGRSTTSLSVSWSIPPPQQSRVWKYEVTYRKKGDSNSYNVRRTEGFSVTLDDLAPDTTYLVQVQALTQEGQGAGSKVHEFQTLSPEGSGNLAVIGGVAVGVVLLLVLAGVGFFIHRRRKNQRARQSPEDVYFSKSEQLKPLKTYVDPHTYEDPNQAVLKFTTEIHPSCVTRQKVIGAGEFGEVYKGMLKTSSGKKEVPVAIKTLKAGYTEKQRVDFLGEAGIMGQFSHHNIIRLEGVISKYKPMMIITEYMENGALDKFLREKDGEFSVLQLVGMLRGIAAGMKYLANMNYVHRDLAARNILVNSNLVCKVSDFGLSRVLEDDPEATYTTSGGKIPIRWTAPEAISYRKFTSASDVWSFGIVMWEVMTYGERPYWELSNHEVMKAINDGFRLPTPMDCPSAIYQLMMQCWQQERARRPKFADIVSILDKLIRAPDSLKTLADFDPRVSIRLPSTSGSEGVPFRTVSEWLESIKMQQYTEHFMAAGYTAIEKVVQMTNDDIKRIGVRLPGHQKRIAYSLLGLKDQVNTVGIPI

Regarding `O=S(=O)(c1cccc2cnccc12)N1CCCNCC1`, the residual activity (commonly the signal under treatment as a percentage of the control signal) in test [1] worked out at 100%.
With `CN([C@@H](Cc1ccc(OS(=O)(=O)c2cccc3cnccc23)cc1)C(=O)N1CCN(c2ccccc2)CC1)S(=O)(=O)c1cccc2cnccc12`, the residual activity in test [2] was 135%; in test [3], 115%; in [4] it was 117%.
For `O=C1C(Cl)=C(N2C(=O)CCC2=O)C(=O)c2ccccc21`, the residual activity turned out to be 90% in [5]; 89% in test [6]; 85% in test [3]; 82% in test [7]; 100% in [8]; 92% in test [9]. Besides, the residual activity in test [10] came out at 84%; in test [11] it was 93%; in [12], 85%.
Regarding `O=C1NC(=O)C(c2cn(CCCn3ccnc3)c3ccccc23)=C1Nc1ccccc1`, the residual activity in [13] stood at 100%; in test [14], 79%; in test [2] it was 120%; in test [3] it was 124%.
Regarding `Fc1ccc(-c2nc3n(c2-c2ccncc2)CCS3)cc1`, the residual activity in test [5] worked out at 93%; in test [6], 83%; in test [15], 35%; in test [2], 87%; in test [3] it was 96%; in [7], 91%. Further, the residual activity in test [9] worked out at 91%; in [11], 99%; in test [16], 87%.
